Reference: PubChem BioAssay AID1445 (SRMLSC, 2008)
About 910 (0.41%) of roughly 220,000 compounds were called active.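 The calls were made as follows: active = primary inhibition above the hit cutoff, then over 50% inhibition at one or more dose response concentrations (cut at about 23% in these data, passing the limit was not always enough); inconclusive = conflicting primary data, or primary hits not chosen for dose response; inactive = low primary inhibition, or under 50% at every dose.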 The list comes from a sample in which actives are over-represented; it also holds similar structures and randomly drawn compounds. Measured potencies and affinities stand elsewhere.

target: Aminopeptidase N (Plasmodium falciparum (isolate 3D7)) (UniProt O96935); test: malaria alanyl aminopeptidase activity blockers – biochemical, fluorogenic H-Leu-NHMec substrate, 1536-well (AID 1445); settings: recombinant M1AAP, H-Leu-NHMec fluorogenic kinetic assay; at 30 µM, active compounds read high unless noted;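 also: plate controls were DMSO full reaction for no effect and no enzyme background for full effect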
Sequence (O96935 whole entry, looked up): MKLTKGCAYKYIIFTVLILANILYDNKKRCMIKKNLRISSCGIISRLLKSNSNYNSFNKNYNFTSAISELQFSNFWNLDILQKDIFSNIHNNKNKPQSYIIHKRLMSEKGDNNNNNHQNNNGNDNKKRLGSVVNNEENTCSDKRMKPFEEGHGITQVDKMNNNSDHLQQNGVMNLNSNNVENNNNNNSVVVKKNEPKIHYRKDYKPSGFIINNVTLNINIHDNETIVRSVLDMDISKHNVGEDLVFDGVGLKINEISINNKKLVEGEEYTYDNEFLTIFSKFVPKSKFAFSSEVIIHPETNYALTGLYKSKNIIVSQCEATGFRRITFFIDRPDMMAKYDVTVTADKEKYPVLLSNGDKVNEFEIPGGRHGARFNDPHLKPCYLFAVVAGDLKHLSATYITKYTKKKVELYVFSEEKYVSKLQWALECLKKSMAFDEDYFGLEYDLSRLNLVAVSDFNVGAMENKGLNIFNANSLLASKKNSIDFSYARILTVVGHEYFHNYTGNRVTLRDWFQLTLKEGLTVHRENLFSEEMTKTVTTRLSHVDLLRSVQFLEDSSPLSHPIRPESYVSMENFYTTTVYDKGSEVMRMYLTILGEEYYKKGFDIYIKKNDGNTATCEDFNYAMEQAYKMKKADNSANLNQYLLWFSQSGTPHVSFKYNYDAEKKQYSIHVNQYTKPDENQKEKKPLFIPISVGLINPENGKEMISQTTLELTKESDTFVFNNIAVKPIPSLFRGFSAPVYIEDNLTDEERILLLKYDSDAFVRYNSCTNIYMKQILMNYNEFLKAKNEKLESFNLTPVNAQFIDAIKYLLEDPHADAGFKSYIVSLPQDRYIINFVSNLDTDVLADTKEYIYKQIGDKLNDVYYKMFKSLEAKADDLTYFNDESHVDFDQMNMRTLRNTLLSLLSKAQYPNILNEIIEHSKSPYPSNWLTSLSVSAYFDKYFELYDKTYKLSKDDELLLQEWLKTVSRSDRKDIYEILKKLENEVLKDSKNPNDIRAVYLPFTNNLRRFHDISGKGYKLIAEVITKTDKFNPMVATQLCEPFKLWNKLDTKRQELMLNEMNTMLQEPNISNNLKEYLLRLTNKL

Row | Compound | inhibition
1 | Cn1nc(C(C)(C)C)cc1NC(=O)Nc1ccc(F)cc1F | 6.33% (inactive)
2 | CN1C(=O)/C(=N\OC(=O)c2cccc3ccccc23)c2ccccc21 | 5.56% (inactive)
3 | O=C(N/N=C/c1cc(Cl)ccc1O)c1ccc(Br)cc1 | 22.2% (inactive)
4 | CCOC(=O)CCCCC(=O)c1[nH]c(=O)[nH]c1CSc1nc(C)cc(=O)[nH]1 | 7.83% (inactive)
5 | O=C1c2ccccc2NC2(CCCC2)N1NS(=O)(=O)c1ccccc1 | 7.28% (inactive)
6 | O=C(O)c1ccc(NS(=O)(=O)c2ccc3c(c2)OCCO3)cc1 | 7.45% (inactive)
7 | COc1ccc(Oc2cc(C)c3cccc(C)c3n2)cc1 | -2.89% (inactive)
8 | CCCCCN(C(=O)NC(=O)Nc1ccccc1C)S(=O)(=O)c1ccccc1 | -0.93% (inactive)
9 | CCN1CCN(Cc2oc(CO)cc(=O)c2O)CC1 | 0.53% (inactive)
10 | Cc1cc(Oc2cc(N)cc([N+](=O)[O-])c2)ccc1Cl | 4.69% (inactive)
11 | O=C(COC(=O)c1ccncc1)NCCCc1ccccc1 | 2.54% (inactive)
12 | CCCc1nnc(NC(=O)CN2CCN(C)CC2)s1 | 5.59% (inactive)
13 | CCOC(=O)N1CCN(c2c(N3CCN(c4cccc(C(F)(F)F)c4)CC3)c(=O)c2=O)CC1 | 4.51% (inactive)
14 | NC(=O)Cn1c(=O)n(CCc2ccccc2)c(=O)c2c3c(sc21)CCCC3 | -0.91% (inactive)
15 | O=C(NCCc1ccccc1)c1ccncc1 | -0.47% (inactive)
16 | CC1(C)OC2OC(C(=O)N/N=C/c3ccccc3F)C3OC(C)(C)OC3C2O1 (stereo not drawn) | -0.42% (inactive)
17 | Cc1ccc(COc2ccccc2-c2cc(C(=O)N/N=C/c3cccnc3)[nH]n2)cc1 | 4.58% (inactive)
18 | CCc1cc2c(-c3ccccc3)cc(=O)oc2c(CN2CCOCC2)c1O | 9.72% (inactive)
19 | CCC1CCc2[nH]nc(C(=O)O)c2C1 (stereo not drawn) | 7.24% (inactive)
20 | Cn1nnnc1SCC(=O)Nc1c(Cl)cccc1Cl | -11.1% (inactive)
21 | N#Cc1c(-c2ccccc2)c(C#N)c2nc3ccccc3n2c1N | 3.17% (inactive)

Row | Compound | inhibition
22 | O=C(CSc1ncn[nH]1)Nc1ccccc1-c1ccccc1 | -4.4% (inactive)
23 | CCC1CCCCN1C(=O)CCc1nnc(C2CCCCC2)o1 (stereo not drawn) | 0.86% (inactive)
24 | CC(C)N(C(=O)CSc1nnc(Cc2ccc3c(c2)OCO3)n1C)C(C)C | -1.85% (inactive)
25 | O=C(CNC(=O)c1ccncc1)N/N=C/c1ccc(Br)cc1 | 7.31% (inactive)
26 | O=C(Nc1ccc(N2CCN(C(=O)c3ccc(Cl)cc3)CC2)cc1)c1cccnc1 | 3.47% (inactive)
27 | C=CCN1C(=O)/C(=c2\sc3nc(=O)c(Cc4ccc(OC)c(OC)c4)nn3c2=O)c2ccccc21 | 11.6% (inactive)
28 | CCc1nn(CCCC(=O)N2CCc3ccccc3C2)c(=O)c2cc3occc3n12 | 23.8% (active)
29 | CCc1ccc(S(=O)(=O)NCc2csc(C)n2)s1 | 9.49% (inactive)
30 | CCOc1ccc2nc(NC(=O)CSc3ccccc3)sc2c1 | 8.9% (inactive)
31 | Cc1ccc(CSC2=Nc3ccccc3C3=NC(CCC(=O)NCc4ccco4)C(=O)N23)cc1 (stereo not drawn) | 14.5% (inactive)
32 | O=S(=O)(c1ccc(Cl)cc1)N(CCCN1CCOCC1)Cc1cccs1 | 2.6% (inactive)
33 | COc1ccc(S(=O)(=O)N(C)C)cc1NCC(=O)Nc1ccc(Br)cc1F | 7.15% (inactive)
34 | CCCCN(C)Cc1c(O)ccc2c(-c3ccccc3)cc(=O)oc12 | 3.86% (inactive)
35 | N#C/C(=C(/O)c1ccc([N+](=O)[O-])cc1)c1nc2ccccc2[nH]1 | 6.69% (inactive)
36 | COC(=O)COc1ccc(=O)n(-c2ccccc2)n1 | 2.11% (inactive)
37 | CCCCNC(=O)CSc1nc2ccsc2c(=O)n1CCCC(=O)NCCc1ccc(S(N)(=O)=O)cc1 | 4.74% (inactive)
38 | COC(=O)C1=C(C)N(C)C(=S)NC1c1ccc(OC)cc1OC (stereo not drawn) | 3.74% (inactive)
39 | COc1ccccc1Nc1nc(N)nc(CN2CCC(C)CC2)n1 | 3.95% (inactive)
40 | Cc1ccc(S(=O)(=O)c2c(C)nn(C(C)(C)C)c2OC(=O)c2ccc(Br)o2)cc1 | 19.6% (inactive)
41 | CC1(C)CC(=O)C2=C(C1)Nc1ccccc1NC2c1ccccn1 (stereo not drawn) | 8.61% (inactive)
42 | COc1ccc(C(=O)Nc2cc(=O)n(C)c(=O)n2C)cc1 | 4.18% (inactive)

Row | Compound | inhibition
43 | Cc1ccc(N2C(=O)c3ccccc3C2=O)cc1C | 2.18% (inactive)
44 | CCCC(=O)NCc1cc(-c2nn(C)c(=O)c3ccccc23)ccc1C | -1.83% (inactive)
45 | O=C(CSc1nc2ccccc2o1)Nc1cc(C(F)(F)F)ccc1N1CCOCC1 | 8.71% (inactive)
46 | Cc1c(CCC(=O)O)c(=O)oc2cc(O)ccc12 | 18.6% (inactive)
47 | COc1ccc([N+](=O)[O-])cc1/C=N/NC(=O)/C(=C\c1cccs1)NC(=O)c1ccccc1 | 4.13% (inactive)
48 | CC(=O)NC1CCN(CC(=O)Nc2cccc([N+](=O)[O-])c2)CC1 | 1.46% (inactive)
49 | Cc1cccc(NC(=O)CC2SC(=O)N(c3ccccc3)C2=O)c1 (stereo not drawn) | 0.32% (inactive)
50 | Cc1ccc(-n2c(-c3ccco3)n[nH]c2=S)cc1 | 0.43% (inactive)
51 | Cc1ccc(N2CC(C(=O)Nc3cccc(F)c3)CC2=O)cc1 (stereo not drawn) | 2.83% (inactive)
52 | O=C(Nc1ccc(O)cc1)c1ccc2c(c1)C(=O)N(Cc1ccco1)C2=O | 3.19% (inactive)
53 | CC(=O)NC(=S)Nc1ccc([N+](=O)[O-])cc1C | 3.35% (inactive)
54 | CCN(CC)c1ccc(NC(=O)c2cccnc2)c(C)c1 | 3.17% (inactive)
55 | CCc1cc(=O)oc2cc(C)c(CN3CCCC(C)C3)c(O)c12 (stereo not drawn) | 2.92% (inactive)
56 | CC(C)C(C)(C#N)NC(=O)CSc1nc2scc(-c3ccco3)c2c(=O)n1-c1ccccc1 (stereo not drawn) | 24.4% (active)
57 | CC(C)CN(CCOc1cccc(N2C(=O)C3=C(CCCC3)C2=O)c1)CC(C)C | 3.32% (inactive)
58 | CCc1nnc(NS(=O)(=O)c2ccc(NC(=O)/C=C/c3ccc(F)cc3)cc2)s1 | 3.37% (inactive)
59 | CCCOc1nc2c(c(=O)n(C)c(=O)n2C)n1C | 2.15% (inactive)
60 | COc1cc(C(=S)N2CCOCC2)cc(OC)c1OC(=O)Cc1ccc(F)cc1 | 7.01% (inactive)
61 | Cc1cc(C(=O)Nc2sc3c(c2C#N)CCC3)no1 | 23.7% (active)
62 | O=C(CCC(=O)Nc1ccc(Br)cc1)N/N=C/c1cc([N+](=O)[O-])ccc1O | 13.8% (inactive)
63 | O=C(COc1ccc(Cl)cc1)NNC(=O)c1cccnc1 | 3.11% (inactive)
